Bioassay records deposited in PubChem by several laboratories.
In the library only some 3.8% were active in any assay of this set; here they are far more common.
PAFAH1B2 inh = PAFAH1B2 (human) inhibition; P68402; recombinant PAFAH1B2, FP-rhodamine activity probe, fluorescence polarization; inhibition, % at 3.39 µM; actives 1.2% (n = 340,000);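 active = inhibition above the mean of all tested compounds plus 3 SD, cut at about 24% in these data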;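 note: 0% = enzyme with DMSO and 100% = wells lacking PAFAH1B2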
DSG3 Ab inh = blocks pemphigus antibody binding to human desmoglein-3 | P32926 | DSG3-coupled beads, scFv-anti-DSG3-GFP binding, flow cytometry; active compounds read low | binding (percent of control), % at 10 µM | actives 0.48% (n = 310,000);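 active = binding more than 3 SD below its plate's average and above zero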;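 note: hits lower antibody fragment binding to DSG3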
PAFAH1B3 inh = blocks human PAF acetylhydrolase 1B catalytic subunit 3; Q15102; recombinant PAFAH1B3, FP-rhodamine probe, fluorescence polarization; inhibition, % at 3.39 µM; actives 0.28% (n = 340,000); AID 492972;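 active = inhibition above the screen-wide average of all tested compounds plus 3 SD, cut at about 25% in these data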;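 note: 0% = enzyme with DMSO only and 100% = wells lacking PAFAH1B3 protein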
PAFAH2 inh = inhibitors of human PAFAH2. actives 0.99% (n = 340,000). inhibition, % at 3.39 µM. recombinant PAFAH2, FP-rhodamine activity probe, fluorescence polarization;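 active = inhibition above the mean over all tested compounds plus 3 SD, cut at about 30% in these data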;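 note: inhibitors block probe labeling of enzyme so polarization drops; 0% = enzyme with DMSO and 100% = wells lacking PAFAH2 protein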
pPAFAH FP inh = inhibitors of human plasma PAF acetylhydrolase (pPAFAH); inhibition, % at 3.39 µM; actives 1.5% (n = 330,000); recombinant pPAFAH, FP-rhodamine probe fluorescence polarization; AID 463082;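 active = inhibition above the mean inhibition across the screen plus 3 SD, cut at about 25% in these data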;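 note: inhibitors block binding of the rhodamine activity-based probe so polarization drops; 0% = enzyme with DMSO and 100% = wells lacking pPAFAH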
M18AAP inhibitor = blocks P. falciparum M18 aspartyl aminopeptidase; recombinant PfM18AAP, H-Glu-NHMec fluorogenic cleavage; inhibition, % at 7.35 µM; actives 1.2% (n = 290,000);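 active = inhibition above the campaign mean inhibition over all tested compounds plus 3 SD, cut at about 28% in these data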;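 note: 0% = plate median of test compound wells and 100% = 2 mM ZnCl2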
PAFAH2 FP conf = confirmation of human PAFAH2 inhibitors | shares compounds with PAFAH2 inh | recombinant PAFAH2, FP-rhodamine activity probe, fluorescence polarization | inhibition, % at 3.39 µM | actives 65% (n = 2,300);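 active = mean inhibition over three repeats above a set limit taken from the earlier primary screen, cut at about 30% in these data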;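 note: inhibitor blocks binding of rhodamine activity probe so polarization falls; 0% = enzyme with DMSO and 100% = wells lacking PAFAH2 protein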
* = called active by the depositor; nt = not tested or not shown.

SMILES	PAFAH1B2 inh	DSG3 Ab inh	PAFAH1B3 inh	PAFAH2 inh	pPAFAH FP inh	M18AAP inhibitor	PAFAH2 FP conf
CN(C)c1ccc(C(=O)OCC(=O)Nc2ccc(N3CCOCC3)cc2)cc1	2.4	103.7	9.7	49.5*	4.5	-3.9	35.4*
O=C(Nc1ccc(Cl)cc1)[C@@H]1[C@@H]2C(=O)N(c3ccc(Cl)cc3)C(=O)[C@@H]2[C@H]2C=CC=NN21	-1.8	100.3	2.9	33.4*	23.9	-8.4	-3.4
COc1cc(/C=C(\C#N)C(=O)N2CCCCC2)ccc1O	0.5	97.8	3.8	5.6	3.0	6.2	nt
Cc1noc(C)c1COc1ccc(C(=O)OCC(=O)OC(C)(C)C)cc1	1.2	101.0	8.2	32.4*	8.6	-0.8	29.5
CC(=O)Oc1ccc2nc(/C=C/c3ccccc3)oc(=O)c2c1	2.0	124.9	5.4	76.2*	0.2	3.0	71.0*
CC1CCC(NC(=O)c2cccc(S(=O)(=O)N3CCN(c4ccc(F)cc4)CC3)c2)CC1 (configuration not stated)	7.3	100.0	5.0	-1.9	-1.1	nt	nt
COC(c1ccc(Cl)cc1)(c1ccc(Cl)cc1)C(Oc1nc(C)cc(C)n1)C(=O)O (configuration not stated)	6.2	113.1	8.0	5.9	-1.7	0.9	nt
COC(=O)c1sccc1NC(=O)CSc1ccccc1N	5.8	98.6	6.1	1.6	-3.0	1.5	nt
COc1cc(C=c2c3ccccc3n3c2cc(-c2ccccc2)[n+]3C)cc(OC)c1OC	-7.2	nt	24.9	55.2*	nt	nt	19.6
Brc1ccc(C2Nc3cccc4cccc(c34)N2)cc1	5.8	113.8	10.0	-1.2	nt	nt	nt
Cc1cc(NC(=O)COC(=O)c2ccccc2NCCO)no1	7.2	129.2	9.6	6.0	6.1	nt	nt
COc1cc(OC)c(C(=O)OCC(=O)NC23CC4CC(CC(C4)C2)C3)cc1OC	0.6	nt	6.7	96.8*	5.4	nt	81.6*
COc1cc2c(cc1OC)C(CNC(=O)C=Cc1cc(OC)c(OC)c(OC)c1)C2 (configuration not stated)	nt	105.4	nt	nt	nt	nt	nt
COc1cc(CCC(=O)Nc2ccc(C)c(S(=O)(=O)N3CCCCCC3)c2)cc(OC)c1OC	1.8	106.0	4.8	-4.3	4.7	nt	nt
O=S(=O)(NC(CO)Cc1ccccc1)c1cc(Cl)ccc1F (configuration not stated)	14.8	102.6	2.8	-3.2	nt	nt	nt
COc1cc(/C=C2\SC(=O)N(c3ccccc3Cl)C2=O)cc([N+](=O)[O-])c1O	14.0	103.5	19.7	36.2*	nt	1.6	22.9
CCCC(NC(=O)COc1cc2c(c3oc(=O)cc(C)c13)CCC(C)(C)O2)C(=O)O (configuration not stated)	8.9	99.3	-3.5	12.5	7.0	4.6	nt
CC1CCC(C(C)C)C(OC(=O)COC(=O)c2cccn2C)C1 (configuration not stated)	5.0	94.7	8.4	-2.9	4.2	-5.1	nt
CC(=O)Nc1ccc(OCC(=O)NCc2ccccc2)cc1	-7.1	106.5	-4.4	-5.9	-1.5	1.7	nt
Cc1cc(C)cc(NC(=O)CSc2nc3c(c(=O)[nH]2)CN(Cc2ccc(F)cc2)CC3)c1	8.6	95.2	4.3	30.7*	5.8	3.6	17.0
CCOc1ccc(C(=O)OCC(=O)NCCCc2ccccc2)cc1	0.9	93.4	-2.3	54.8*	12.9	-1.0	35.0*
CCOc1ccc(CN2CCN(C3CCSCC3)CC2CCO)cc1 (configuration not stated)	1.4	107.0	6.2	0.7	2.2	-0.2	nt
Cc1ccccc1OCCOc1cccc(/C=N/NC(=O)Cc2nnc(N)s2)c1	4.3	109.2	-3.6	32.8*	8.9	4.2	15.9
CCN(CC)S(=O)(=O)c1ccc(/C=C/C(=O)OCC(=O)NNC(=O)c2ccc(OC)cc2)cc1	2.4	101.2	9.2	43.2*	21.4	nt	28.3
Cn1nccc1C(=O)OCC(=O)Nc1ccccc1	-2.6	119.0	-4.2	39.6*	nt	5.1	28.4
SMILES	PAFAH1B2 inh	DSG3 Ab inh	PAFAH1B3 inh	PAFAH2 inh	pPAFAH FP inh	M18AAP inhibitor	PAFAH2 FP conf
NS(=O)(=O)c1cccc(NS(=O)(=O)c2ccc(/C=C/C(=O)OCC(=O)c3ccccc3)cc2)c1	1.9	96.4	-0.8	57.6*	1.6	-5.6	48.9*
CC(=O)NNc1cccc(Cl)n1	1.3	97.6	-3.5	-6.3	0.4	-0.3	nt
O=S(=O)(c1ccc(N2CCN(CCO)CC2)nc1)N1CCOCC1	-3.8	102.4	6.8	2.2	-3.4	nt	nt
CCOc1ncccc1C(=O)OCC(=O)Nc1ccc2c(c1)OCCO2	-0.2	101.3	5.3	55.2*	20.9	nt	47.0*
CCN(C(=O)CSc1nnc(CNc2cccc(OC)c2)n1C1CCCCC1)C1CCS(=O)(=O)C1 (configuration not stated)	4.3	103.0	13.2	-6.0	0.5	-1.8	nt
CCN(CC)C(=O)COC(=O)c1cc(-c2ccco2)nc2ccccc12	2.6	111.6	8.2	17.3	nt	-5.6	nt
Cc1ccc(NC(=O)COC(=O)c2ccco2)cc1	5.3	98.4	4.7	61.8*	1.3	-0.2	53.3*
O=C(COC(=O)c1cccs1)NCCC1=CCCCC1	2.1	86.2	3.9	55.0*	8.2	3.3	41.0*
O=C(O/N=C1\CCS(=O)(=O)c2sccc21)c1ccccc1	-4.0	105.4	5.8	73.3*	3.5	9.9	71.5*
O=C(COc1ccccc1Cl)NNC(=O)c1ccc2nc[nH]c2c1	2.1	122.4	3.1	6.6	7.3	nt	nt
COc1ccc(OC)c(/C=C/C(=O)OCC(=O)Nc2cccc(C(C)=O)c2)c1	0.1	103.1	-7.7	67.7*	-2.3	1.0	62.3*
COc1ccc(/C=C/C(=O)OCC(=O)NCc2ccccc2Cl)cc1OC	0.4	nt	12.2	79.2*	-2.6	nt	76.5*
O=C(Nc1ccc(S(=O)(=O)N2CCOCC2)cc1)c1ccco1	2.2	94.2	13.4	4.7	1.7	-0.1	nt
Cc1ccc(C)c(S(=O)(=O)N(C)c2ccc(OC(=O)C3CCN(C(=O)Nc4ccccc4)CC3)cc2)c1	-1.2	98.0	3.5	32.1*	nt	nt	17.0
O=C(O)CCC(=O)Nc1ccc(C(=O)OCC(=O)c2ccc(Cl)cc2)cc1	3.8	106.9	7.1	41.6*	3.1	-14.6	27.6
CC(C)(C)c1ccc(-n2ncc3c2CCCC3NC(=O)c2ccco2)cc1 (configuration not stated)	nt	101.7	nt	nt	nt	nt	nt
O=C(COC(=O)c1ccccc1SCC(=O)N1CCCC1)Nc1ccc(OC(F)F)cc1	4.3	101.3	0.2	72.6*	22.7	nt	76.0*
CNc1nnc(-c2cc3cc(Cl)ccc3oc2=O)s1	1.5	102.5	0.4	10.6	9.8	12.8	nt
CC1(C)CC(=O)c2cc3c(N)c(C(=O)NCc4ccccc4)sc3nc2C1	6.7	90.1	2.2	2.5	1.6	0.8	nt
CCOC(=O)Cn1cncc1-c1ccc([N+](=O)[O-])cc1	2.6	100.0	3.6	-3.4	2.8	1.2	nt
COc1ccc(NC(=S)Nc2ccccc2)c(OC)c1	-0.2	109.1	1.2	164.3*	-0.6	-5.7	-1.3
COc1cccc(NC(=O)COC(=O)c2c(F)cccc2F)c1	5.8	97.7	7.0	56.9*	3.6	-14.6	29.6
Cc1ccccc1NC(=O)COC(=O)c1ccc(S(C)(=O)=O)c([N+](=O)[O-])c1	1.4	95.7	-2.5	39.3*	11.0	5.6	13.5
